The supplement of paper PMC9694430

Tests used:
Assay in all cases: thermal shift delta Tm vs DMSO control; higher = stronger stabilization (binding)
Conditions in all cases: 12.5 µM; protein concentration 2 µM
[1] = compound: C/C(O)=C(\C#N)C(=O)Nc1cc(Br)ccc1Br
Summary of the method: (§1)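 Heating from 25°C to 95°C at 0.05°C/s, fluorescence was recorded for 19.5 μl wells of 2 μM E. coli-expressed, purified rice kinase domain in 100 mM potassium phosphate pH 7.5, 150 mM NaCl, 10% glycerol and 5 × SYPRO Orange with compound in DMSO. Boltzmann fits gave melting temperatures for this differential scanning fluorimetry assay. The shift reported is the mean of three replicates against the DMSO-only protein.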

[2] = compound: CC(C)(C)c1cc(C=C(C#N)C#N)cc(Br)c1O
Summary of the method: as §1

[3] = compound: CC(C)(C)c1cc(C=C(C#N)C#N)cc(C(C)(C)C)c1O [Tyrphostin 9]
Summary of the method: as §1

[4] = compound: CCN1CCN(C(=O)Cc2ccc(Nc3ncc(F)c(Nc4ccc(C(=O)Nc5ccccc5Cl)cc4)n3)cc2)CC1 [Aurora A Inhibitor I]
Summary of the method: as §1

[5] = compound: COc1cc([C@@H]2c3cc4c(cc3[C@H](O)[C@H]3COC(=O)[C@@H]23)OCO4)cc(OC)c1OC [Picropodophyllin (PPP)]
Summary of the method: as §1

[6] = compound: COc1ccc(C[C@H]2NC[C@H](O)[C@H]2OC(C)=O)cc1 [Anisomycin]
Summary of the method: as §1

[7] = compound: COc1ccc(N(C(=O)Oc2c(C)cccc2C)c2ccnc(Nc3ccc(N4CCN(C)CC4)cc3)n2)c(OC)c1
Summary of the method: as §1

[8] = compound: COc1ccc2c(c1)/C(=C/c1cnc[nH]1)C(=O)N2
Summary of the method: as §1

[9] = compound: Cc1ccccc1-n1c(Cn2ncc3c(N)ncnc32)nc2cccc(C)c2c1=O
Summary of the method: as §1

[10] = compound: O=c1[nH]c2ccc(Cl)cc2c(N[C@@H]2CN3CCC2CC3)c1-c1nc2ccccc2[nH]1
Summary of the method: as §1

[11] = compound: Cn1cc(C2=C(c3cn(C4CCN(Cc5ccccn5)CC4)c4ccccc34)C(=O)NC2=O)c2ccccc21
Summary of the method: as §1
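Further: purified Escherichia coli-expressed rice kinase domain construct.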

Sequence of LOC_OS01G52050-cb004 (as listed by the source): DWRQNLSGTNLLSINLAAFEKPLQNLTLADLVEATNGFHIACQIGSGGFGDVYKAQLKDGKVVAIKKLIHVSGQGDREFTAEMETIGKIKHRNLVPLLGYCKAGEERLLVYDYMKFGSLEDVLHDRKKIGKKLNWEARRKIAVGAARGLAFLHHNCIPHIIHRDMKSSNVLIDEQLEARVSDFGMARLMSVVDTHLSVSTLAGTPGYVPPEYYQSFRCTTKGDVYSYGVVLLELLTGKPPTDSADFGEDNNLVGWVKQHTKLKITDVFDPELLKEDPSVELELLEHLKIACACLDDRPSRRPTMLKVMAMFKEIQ

Target | thermal shift delta Tm [1] | thermal shift delta Tm [2] | thermal shift delta Tm [3] | thermal shift delta Tm [4] | thermal shift delta Tm [5] | thermal shift delta Tm [6] | thermal shift delta Tm [7] | thermal shift delta Tm [8] | thermal shift delta Tm [9] | thermal shift delta Tm [10] | thermal shift delta Tm [11]
LOC_OS07G06570-cb004 | 0.21 °C | 0.05 °C | 2.9 °C | 0.63 °C | 1.02 °C | 1 °C | 1.01 °C | 0.08 °C | 1.12 °C | 0.51 °C | 
LOC_OS01G70970-cb002 | 0.43 °C | 0.94 °C | 2.45 °C | 4.68 °C | 0.24 °C | 0.31 °C | 0.31 °C | 4.78 °C | -0.01 °C | 5.08 °C | 
LOC_OS03G50810-cb003 | 0.73 °C | 0.71 °C | 0.82 °C | 3.94 °C | 0.16 °C | 0.59 °C | 0.9 °C | 3.03 °C | 0.23 °C | 5.29 °C | 1.38 °C
LOC_OS02G54510-cb004 | 0.42 °C | 0.85 °C | 0.47 °C | 1.31 °C | 0.14 °C | 0.56 °C | 0.56 °C | 0.44 °C | 0.08 °C | 1.44 °C | 0.65 °C
LOC_OS01G51400-cb002 | 0.56 °C | 0.64 °C | 1.62 °C | -0.05 °C | -0.01 °C | 0.24 °C | 0.03 °C | 0.84 °C | 0.24 °C | 0.3 °C | 
LOC_OS01G10900-cb004 | 1.47 °C | -0.04 °C | 3.61 °C | 0.91 °C | 0.63 °C | 0.16 °C | 0.15 °C | 1.02 °C | 0.1 °C | 0.03 °C | 
LOC_OS01G14860-cb001 | 1.32 °C | 1.24 °C | 3.15 °C | 3.95 °C | 0.29 °C | -0.05 °C | 0.07 °C | 5.78 °C | -0.1 °C | 7.87 °C | 
LOC_OS03G50450-cb001 | 1.25 °C | 0.89 °C | 1.36 °C | 6.04 °C | 0.03 °C | 0.61 °C | 0.76 °C | 1.49 °C | 0.18 °C | 2.51 °C | 0.07 °C
LOC_OS01G13800-cb001 | 0.83 °C | 2.05 °C | 1.92 °C | 0.32 °C | -0.49 °C | 0.17 °C | 0.12 °C | 0.49 °C | 0.06 °C | -0.04 °C | 
LOC_OS01G52050-cb004 | 0.91 °C | 2.42 °C | 3.34 °C | 1.73 °C | -0.26 °C | 0.12 °C | -0.12 °C | 4.67 °C | -0.06 °C | 9.73 °C | 
LOC_OS01G01410-cb001 | 0.85 °C | 0.56 °C | 3.01 °C | 2.6 °C | -0.11 °C | 0.63 °C | 0.04 °C | 2.18 °C | 0.73 °C | 3.66 °C | 
LOC_OS05G43570-cb004 | 0.83 °C | 0.83 °C | 1.46 °C | 1.76 °C | -0.21 °C | 0.46 °C | 0.38 °C | 0.79 °C | 0.31 °C | 1.44 °C | 1 °C
LOC_OS01G57100-cb003 | 1.78 °C | -0.11 °C | 6.29 °C | 1.79 °C | 0.44 °C | 1.09 °C | 1.54 °C | 1.34 °C | 0.63 °C | 3.28 °C | 
LOC_OS03G12390-cb001 | 1.3 °C | 0.42 °C | 0.25 °C | 5.37 °C | -0.2 °C | -0.29 °C | 0.45 °C | 4.35 °C | -0.25 °C | 4.7 °C | 0.52 °C
LOC_OS01G60700-cb002 | 1.75 °C | 1.51 °C | 4.79 °C | 0.71 °C | 0.4 °C | 0.15 °C | 1.33 °C | 0.77 °C | 0.02 °C | 1.41 °C | 3.52 °C
LOC_OS02G08530-cb003 | 1.36 °C | 1.36 °C | 2.26 °C | 2.48 °C | 0.6 °C | 1.28 °C | 0.72 °C | 2.97 °C | 0.37 °C | 5.48 °C | 0.99 °C
LOC_OS01G48390-cb002 | 0.77 °C | 0.72 °C | 2.01 °C | 4.11 °C | 0.19 °C | 0.33 °C | -0.27 °C | 1.32 °C | 0.11 °C | 1.21 °C | 
LOC_OS04G35114-cb001 | 1.21 °C | 0.3 °C | 0.89 °C | 3.75 °C | 0.21 °C | 0.57 °C | 1.64 °C | 6.97 °C | 0.13 °C | 5.95 °C | 1.31 °C
LOC_OS01G63280-cb003 | 0.5 °C | 0.9 °C | 2.28 °C | 0.22 °C | -0.03 °C | 0.15 °C | 0.38 °C | 4.22 °C | -0.3 °C | 0.81 °C | 
LOC_OS03G04050-cb001 | 0.96 °C | 0.99 °C | 0.99 °C | 0.02 °C | 0.1 °C | 0.72 °C | 0.67 °C | 0.53 °C | 0.27 °C | 0.52 °C | 0.69 °C
